Consider 13 compounds from PubChem BioAssay (NCI).

SMILES strings stand for the structures. Compounds without any hit were thinned out: in the full panel of roughly 83,000, 20% have a hit.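 Negative percent growth values reflect cell death: -40 means 40% of the cells present at the start died, and -100 means all died.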 A number with no mark means an inactive call. Activity calls are given as the source filed them. Rule for the calls: active = growth percent below 10; inactive = the rest.

Test systems include NCI-H23 lung; NCI-H226 lung; NCI-H322M lung; HOP-62 NSCLC; NCI-H460 lung; HOP-92 NSCLC; A549/ATCC NSCLC; 786-0 renal; COLO 205 colon.
Assay in all cases: NCI-60 one-dose screen, 48 h (100 = growth as untreated, 0 = no growth, -100 = all killed)
For another test, the system named is NCI-H522 lung. Particulars: 10 µM unless noted.

With `COc1ccc2c(c1)c(-c1nc(-c3c[nH]c4ncccc34)cs1)cn2CCCCN1CCOCC1`, the growth with NCI-H23 lung (10 µM unless noted) was 69.9%; in the test with NCI-H226 lung (10 µM unless noted) it was 70.3%; with NCI-H322M lung (10 µM unless noted) it was 57.2%; in the test on HOP-62 NSCLC (10 µM unless noted), 37.1%; in the test on NCI-H460 lung (10 µM unless noted) it was 4.29% (active); with HOP-92 NSCLC (10 µM unless noted), 43%. The growth was 39.9% in the test on NCI-H522 lung, 49.7% with A549/ATCC NSCLC (10 µM unless noted) and -43.7% (active) in the test on 786-0 renal (10 µM unless noted).

For the compound `NC1CN2CCC1CC2` (stereo not drawn), the growth with NCI-H23 lung (10 µM unless noted) is 98.7%; in the test with NCI-H226 lung (10 µM unless noted) it was 101%; with NCI-H322M lung (10 µM unless noted), 96.5%; in the test on HOP-62 NSCLC (10 µM unless noted) it was 101%; with NCI-H460 lung (10 µM unless noted) it was 109%; with HOP-92 NSCLC (10 µM unless noted), 77.7%. In addition, the results for the growth with NCI-H522 lung, with A549/ATCC NSCLC (10 µM unless noted) and in the test on 786-0 renal (10 µM unless noted) were 97.9%, 105% and 89.4%, respectively.

`CC[C@H](CC[C@@H](C)[C@H]1CC[C@H]2[C@@H]3CC[C@H]4C[C@]5(CC[C@]4(C)[C@H]3CC[C@]12C)OO[C@](C)(C(F)(F)F)O5)C(C)C`: the growth in the test on NCI-H23 lung (10 µM unless noted) is 92.3%; in the test with NCI-H226 lung (10 µM unless noted) it was 89.7%; in the test with NCI-H322M lung (10 µM unless noted) it was 91.5%; in the test on HOP-62 NSCLC (10 µM unless noted), 81.7%; with NCI-H460 lung (10 µM unless noted), 95.1%; with HOP-92 NSCLC (10 µM unless noted), 87.4%. Also, the growth in the test with NCI-H522 lung was 92.8%; in the test with A549/ATCC NSCLC (10 µM unless noted), 95.3%; in the test on 786-0 renal (10 µM unless noted), 97%.

For the compound `C[C@]12CC[C@H]3[C@@H](C[C@@H]4SC(Nc5cccc(F)c5)=N[C@@]45CC(=O)CC[C@]35C)[C@@H]1CCC2=O`, the growth was 55.1% in the test on NCI-H23 lung (10 µM unless noted); 71.9% in the test with NCI-H226 lung (10 µM unless noted); 55.8% in the test with NCI-H322M lung (10 µM unless noted); 20.4% in the test on HOP-62 NSCLC (10 µM unless noted); 52% in the test with NCI-H460 lung (10 µM unless noted); 68.9% with HOP-92 NSCLC (10 µM unless noted). In addition, the growth is -43.7% (active) in the test with NCI-H522 lung, 35.4% with A549/ATCC NSCLC (10 µM unless noted) and -13.9% (active) in the test on 786-0 renal (10 µM unless noted).

On to `O=S1(=O)OCCO1`, for which the growth is 96.5% in the test with NCI-H23 lung (10 µM unless noted); 103% with NCI-H226 lung (10 µM unless noted); 95.4% in the test with NCI-H322M lung (10 µM unless noted); 103% in the test on HOP-62 NSCLC (10 µM unless noted); 103% in the test with NCI-H460 lung (10 µM unless noted); 102% with HOP-92 NSCLC (10 µM unless noted). The growth in the test on NCI-H522 lung was 96.3%; in the test on A549/ATCC NSCLC (10 µM unless noted) it was 102%; with 786-0 renal (10 µM unless noted), 101%.

Regarding `CO[C@H]1[C@H](O[C@@H]2C[C@@H]3C/C=C/C(=O)O[C@@H](CO)C[C@H](O)[C@@H]4C[C@H](C)[C@H](C/C=C\C=C\[C@H](C)C[C@H](C2)O3)O4)O[C@@H](C)[C@H](O)[C@H]1O`, the growth was 22.5% in the test with NCI-H23 lung (10 µM unless noted); 37.9% in the test on NCI-H226 lung (10 µM unless noted); 89.5% with NCI-H322M lung (10 µM unless noted); 65.8% with HOP-62 NSCLC (10 µM unless noted); 54.5% in the test with NCI-H460 lung (10 µM unless noted); 95.2% in the test with HOP-92 NSCLC (10 µM unless noted). Moreover, the growth is 27.2% with NCI-H522 lung, 47% with A549/ATCC NSCLC (10 µM unless noted) and 78.7% in the test on 786-0 renal (10 µM unless noted).

For the compound `Cc1cc2c(cc1-c1ccnc(/C=C/C(=O)O)c1)C(C)(C)CCC2(C)C`, the growth in the test with NCI-H23 lung (10 µM unless noted) was 88.1%; in the test with NCI-H226 lung (10 µM unless noted), 78.8%; with NCI-H322M lung (10 µM unless noted), 106%; in the test with HOP-62 NSCLC (10 µM unless noted) it was 96.8%; in the test with NCI-H460 lung (10 µM unless noted), 85.3%; with HOP-92 NSCLC (10 µM unless noted), 56.5%. Also, the growth in the test on NCI-H522 lung was 76.2%; in the test on A549/ATCC NSCLC (10 µM unless noted) it was 77.1%; in the test on 786-0 renal (10 µM unless noted), 79.6%; in the test with COLO 205 colon (10 µM unless noted), 124%.

For the compound `NC(N)=NC(N)=Nc1ccc(Cl)cc1`, the growth in the test with NCI-H23 lung (10 µM unless noted) was 103%; with NCI-H226 lung (10 µM unless noted), 98.5%; in the test with NCI-H322M lung (10 µM unless noted) it was 109%; with HOP-62 NSCLC (10 µM unless noted), 112%; in the test on NCI-H460 lung (10 µM unless noted), 106%; with HOP-92 NSCLC (10 µM unless noted), 89.7%. Further, the growth in the test on NCI-H522 lung was 93.6%; with A549/ATCC NSCLC (10 µM unless noted) it was 111%; in the test on 786-0 renal (10 µM unless noted), 115%.

For the compound `Cc1cc(Br)c([N+](=O)[O-])cc1[N+](=O)[O-]`, the growth with NCI-H23 lung (10 µM unless noted) is 98.6%; in the test with NCI-H226 lung (10 µM unless noted), 95.5%; with NCI-H322M lung (10 µM unless noted), 132%; with HOP-62 NSCLC (10 µM unless noted), 100%; in the test with NCI-H460 lung (10 µM unless noted), 97.5%; in the test with HOP-92 NSCLC (10 µM unless noted), 134%. Also, the growth is -28% (active) in the test with NCI-H522 lung, 101% with A549/ATCC NSCLC (10 µM unless noted) and 103% in the test with 786-0 renal (10 µM unless noted).

`O=C1CCCCC1CN1CCCCC1` (stereo not drawn): the growth in the test on NCI-H23 lung (10 µM unless noted) was 99.6%; in the test with NCI-H226 lung (10 µM unless noted), 104%; in the test with NCI-H322M lung (10 µM unless noted), 94.6%; in the test on HOP-62 NSCLC (10 µM unless noted) it was 93%; in the test on NCI-H460 lung (10 µM unless noted), 101%; with HOP-92 NSCLC (10 µM unless noted) it was 97.2%. The growth is 84.3% with NCI-H522 lung, 94.9% with A549/ATCC NSCLC (10 µM unless noted) and 106% with 786-0 renal (10 µM unless noted).

As to `CCN1C(=O)CC(=O)N(CC)C1=S`, the growth was 82% in the test on NCI-H23 lung (10 µM unless noted); 103% in the test with NCI-H226 lung (10 µM unless noted); 102% in the test on NCI-H322M lung (10 µM unless noted); 172% in the test on HOP-62 NSCLC (10 µM unless noted); 107% in the test on NCI-H460 lung (10 µM unless noted); 92.1% with HOP-92 NSCLC (10 µM unless noted). Besides, the growth in the test with NCI-H522 lung was 84.1%; in the test on A549/ATCC NSCLC (10 µM unless noted) it was 109%; with 786-0 renal (10 µM unless noted) it was 97.6%; in the test on COLO 205 colon (10 µM unless noted), 115%.

Regarding `NC(=O)Oc1cc(OC(N)=O)cc(N(CCCl)CCCl)c1`, the growth is 50% in the test on NCI-H23 lung (10 µM unless noted); 79.5% with NCI-H226 lung (10 µM unless noted); 111% with NCI-H322M lung (10 µM unless noted); 58.5% with HOP-62 NSCLC (10 µM unless noted); 23.9% in the test on NCI-H460 lung (10 µM unless noted); 75.9% in the test on HOP-92 NSCLC (10 µM unless noted). For the same compound, the growth in the test with NCI-H522 lung is 17.9%; in the test on A549/ATCC NSCLC (10 µM unless noted), 50.6%; in the test with 786-0 renal (10 µM unless noted) it was 28.6%.

Consider `CC(=O)OCC1OC([S-])C(OC(C)=O)C(OC(C)=O)C1OC(C)=O.[Au+].c1ccc(CN2[CH-]N(Cc3ccccc3)C(c3ccccc3)=C2c2ccccc2)cc1`, for which the growth with NCI-H23 lung (4.75 µM) was 3.45% (active); in the test with NCI-H23 lung (10 µM), 2.04% (active); with NCI-H226 lung (4.75 µM) it was 9.99% (active); in the test on NCI-H226 lung (10 µM) it was 92.1%; in the test on NCI-H322M lung (4.75 µM) it was 20.8%; with NCI-H322M lung (10 µM) it was 57.5%. The growth was -12.6% (active) with HOP-62 NSCLC (4.75 µM); 45.1% in the test on HOP-62 NSCLC (10 µM); 1.76% (active) with NCI-H460 lung (4.75 µM); 29.2% in the test with NCI-H460 lung (10 µM); -24% (active) with HOP-92 NSCLC (4.75 µM); -9.45% (active) in the test on HOP-92 NSCLC (10 µM). Further, the growth was 8.63% (active) in the test with A549/ATCC NSCLC (4.75 µM); 59.2% in the test with A549/ATCC NSCLC (10 µM); -33.7% (active) in the test with 786-0 renal (4.75 µM); -72.1% (active) in the test on 786-0 renal (10 µM); -75.6% (active) in the test on COLO 205 colon (4.75 µM); 13.6% in the test with COLO 205 colon (10 µM).
